Assay results reported in PubChem BioAssay AID1159580 (chemical genetic matrix, 2015).
The campaign covered roughly 5,500 compounds. About 2,000 (36%) were called active. Another 18% or so got no clear call; they are omitted. The list shows a part of the results. Values without a mark were called inactive. No stated cut-off is given here; in the data, active means normalized growth mostly below about 0.91 (no sharp cut-off); inconclusive means no clear call, values can overlap the other calls; inactive means mostly above about 0.92.

Assay: chemical genetic growth profiling, strain panel (AID 1159580);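 further: tested at 20 µM; growth read once vehicle control cultures reached saturation at 30 °C; 1 = growth at the plate median or of vehicle wells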
Conditions: growth OD

For `CC(Cc1cccc(C(F)(F)F)c1)NCCOC(=O)c1ccccc1` (configuration not stated), the normalized growth (S. cerevisiae deletion strains, locus YJR075W, strain HOC1, stronger effect = lower value) was 0.886, the normalized growth (S. cerevisiae deletion strains, locus YKL009W, strain mrt4, stronger effect = lower value) was 0.974 and the normalized growth (S. cerevisiae deletion strains, locus YKL068W, stronger effect = lower value) was 1.01. The normalized growth (S. cerevisiae deletion strains, locus YKL085W, strain MDH1 (second series), stronger effect = lower value) was 0.998, the normalized growth (S. cerevisiae deletion strains, locus YKL085W, strain MDH1, stronger effect = lower value) was 0.998 and the normalized growth (S. cerevisiae deletion strains, locus YKL160W, strain elf1, stronger effect = lower value) was 0.946. It also gave a normalized growth (S. cerevisiae deletion strains, locus YKL190W, strain CNB1, stronger effect = lower value) of 0.982, a normalized growth (S. cerevisiae deletion strains, locus YKR001C, strain vps1, stronger effect = lower value) of 1.03 and a normalized growth (S. cerevisiae deletion strains, locus YKR026C, strain gcn3, stronger effect = lower value) of 0.987. For the same compound, the normalized growth (S. cerevisiae deletion strains, locus YKR091W, strain srl3, stronger effect = lower value) was 1, the normalized growth (S. cerevisiae deletion strains, locus YLL001W, strain dnm1, stronger effect = lower value) was 0.935 and the normalized growth (S. cerevisiae deletion strains, locus YLL026W, stronger effect = lower value) was 0.933. It also gave a normalized growth (S. cerevisiae deletion strains, locus YLL041C, strain sdh2, stronger effect = lower value) of 0.993, a normalized growth (S. cerevisiae deletion strains, locus YLR027C, strain aat2, stronger effect = lower value) of 0.93 and a normalized growth (S. cerevisiae deletion strains, locus YLR039C, strain RIC1, stronger effect = lower value) of 1.02. It also gave a normalized growth (S. cerevisiae deletion strains, locus YLR058C, strain SHM2, stronger effect = lower value) of 0.967, a normalized growth (S. cerevisiae deletion strains, locus YLR102C, strain apc9, stronger effect = lower value) of 1.02 and a normalized growth (S. cerevisiae deletion strains, locus YLR113W, strain HOG1, stronger effect = lower value) of 1. The normalized growth (S. cerevisiae deletion strains, locus YLR221C, strain rsa3, stronger effect = lower value) was 0.956, the normalized growth (S. cerevisiae deletion strains, locus YLR258W, strain gsy2, stronger effect = lower value) was 0.974 and the normalized growth (S. cerevisiae deletion strains, locus YLR262C, strain YPT6 (second series), stronger effect = lower value) was 0.785 (active). The normalized growth (S. cerevisiae deletion strains, locus YLR262C, strain YPT6, stronger effect = lower value) was 1.01, the normalized growth (S. cerevisiae deletion strains, locus YLR268W, strain sec22, stronger effect = lower value) was 0.992 and the normalized growth (S. cerevisiae deletion strains, locus YLR320W, strain mms22, stronger effect = lower value) was 0.913. For the same compound, the normalized growth (S. cerevisiae deletion strains, locus YLR330W, strain CHS5, stronger effect = lower value) was 0.991, the normalized growth (S. cerevisiae deletion strains, locus YLR342W, strain FKS1 (second series), stronger effect = lower value) was 0.745 (active) and the normalized growth (S. cerevisiae deletion strains, locus YLR342W, strain FKS1, stronger effect = lower value) was 0.88 (active). For the same compound, the normalized growth (S. cerevisiae deletion strains, locus YLR357W, strain rsc2, stronger effect = lower value) was 0.987, the normalized growth (S. cerevisiae deletion strains, locus YLR370C, strain arc18, stronger effect = lower value) was 0.931 and the normalized growth (S. cerevisiae deletion strains, locus YLR371W, strain rom2, stronger effect = lower value) was 1.02. The normalized growth (S. cerevisiae deletion strains, locus YLR384C, strain iki3, stronger effect = lower value) was 0.988, the normalized growth (S. cerevisiae deletion strains, locus YLR418C, strain cdc73, stronger effect = lower value) was 0.978 and the normalized growth (S. cerevisiae deletion strains, locus YML016C, strain PPZ1, stronger effect = lower value) was 0.989. For the same compound, the normalized growth (S. cerevisiae deletion strains, locus YML032C, strain rad52, stronger effect = lower value) was 0.941, the normalized growth (S. cerevisiae deletion strains, locus YML120C, strain ndi1, stronger effect = lower value) was 0.953 and the normalized growth (S. cerevisiae deletion strains, locus YML124C, strain tub3, stronger effect = lower value) was 1.02. It also gave a normalized growth (S. cerevisiae deletion strains, locus YMR058W, strain fet3, stronger effect = lower value) of 0.905, a normalized growth (S. cerevisiae deletion strains, locus YMR078C, strain ctf18, stronger effect = lower value) of 1.02 and a normalized growth (S. cerevisiae deletion strains, locus YMR125W, strain sto1, stronger effect = lower value) of 0.97. It also gave a normalized growth (S. cerevisiae deletion strains, locus YMR129W, stronger effect = lower value) of 0.985, a normalized growth (S. cerevisiae deletion strains, locus YMR205C, strain PFK2, stronger effect = lower value) of 0.961 and a normalized growth (S. cerevisiae deletion strains, locus YMR223W, strain ubp8, stronger effect = lower value) of 0.947. It also gave a normalized growth (S. cerevisiae deletion strains, locus YMR231W, strain pep5, stronger effect = lower value) of 1, a normalized growth (S. cerevisiae deletion strains, locus YMR263W, strain SAP30, stronger effect = lower value) of 0.962 and a normalized growth (S. cerevisiae deletion strains, locus YMR307W, strain GAS1, stronger effect = lower value) of 0.955. For the same compound, the normalized growth (S. cerevisiae deletion strains, locus YNL067W, strain RPL9B, stronger effect = lower value) was 0.923, the normalized growth (S. cerevisiae deletion strains, locus YNL071W, strain lat1, stronger effect = lower value) was 0.996 and the normalized growth (S. cerevisiae deletion strains, locus YNL128W, strain TEP1, stronger effect = lower value) was 0.951. The normalized growth (S. cerevisiae deletion strains, locus YNL153C, strain GIM3, stronger effect = lower value) was 0.938, the normalized growth (S. cerevisiae deletion strains, locus YNL183C, strain NPR1, stronger effect = lower value) was 0.895 and the normalized growth (S. cerevisiae deletion strains, locus YNL209W, strain ssb2, stronger effect = lower value) was 0.963. It also gave a normalized growth (S. cerevisiae deletion strains, locus YNL233W, strain BNI4, stronger effect = lower value) of 0.877, a normalized growth (S. cerevisiae deletion strains, locus YNL248C, strain rpa49, stronger effect = lower value) of 0.906 and a normalized growth (S. cerevisiae deletion strains, locus YNL250W, strain rad50, stronger effect = lower value) of 1.03. For the same compound, the normalized growth (S. cerevisiae deletion strains, locus YNL271C, strain bni1, stronger effect = lower value) was 1.01, the normalized growth (S. cerevisiae deletion strains, locus YNL298W, strain CLA4, stronger effect = lower value) was 1.01 and the normalized growth (S. cerevisiae deletion strains, locus YNL307C, strain MCK1, stronger effect = lower value) was 0.974. The normalized growth (S. cerevisiae deletion strains, locus YNL322C, strain KRE1 (second series), stronger effect = lower value) was 1.01, the normalized growth (S. cerevisiae deletion strains, locus YNL322C, strain KRE1, stronger effect = lower value) was 1.01 and the normalized growth (S. cerevisiae deletion strains, locus YNR049C, strain mso1, stronger effect = lower value) was 0.998. For the same compound, the normalized growth (S. cerevisiae deletion strains, locus YNR052C, strain pop2, stronger effect = lower value) was 0.921, the normalized growth (S. cerevisiae deletion strains, locus YOL006C, strain TOP1, stronger effect = lower value) was 0.605 and the normalized growth (S. cerevisiae deletion strains, locus YOL012C, strain htz1) was 0.888. The normalized growth (S. cerevisiae deletion strains, locus YOL147C, strain pex11, stronger effect = lower value) was 1.01, the normalized growth (S. cerevisiae deletion strains, locus YOR001W, strain rrp6, stronger effect = lower value) was 0.92 and the normalized growth (S. cerevisiae deletion strains, locus YOR061W, strain CKA2, stronger effect = lower value) was 0.994. It also gave a normalized growth (S. cerevisiae deletion strains, locus YOR069W, strain VPS5, stronger effect = lower value) of 0.995, a normalized growth (S. cerevisiae deletion strains, locus YOR070C, strain gyp1, stronger effect = lower value) of 0.985 and a normalized growth (S. cerevisiae deletion strains, locus YOR080W, strain dia2, stronger effect = lower value) of 0.971. The normalized growth (S. cerevisiae deletion strains, locus YOR083W, strain WHI5, stronger effect = lower value) was 0.913, the normalized growth (S. cerevisiae deletion strains, locus YOR106W, strain vam3, stronger effect = lower value) was 0.906 and the normalized growth (S. cerevisiae deletion strains, locus YOR136W, strain idh2, stronger effect = lower value) was 1.01. For the same compound, the normalized growth (S. cerevisiae deletion strains, locus YOR144C, strain elg1, stronger effect = lower value) was 1.02, the normalized growth (S. cerevisiae deletion strains, locus YOR184W, strain ser1, stronger effect = lower value) was 1.01 and the normalized growth (S. cerevisiae deletion strains, locus YOR231W, strain MKK1, stronger effect = lower value) was 0.979. The normalized growth (S. cerevisiae deletion strains, locus YOR265W, strain rbl2, stronger effect = lower value) was 0.975, the normalized growth (S. cerevisiae deletion strains, locus YOR270C, strain vph1, stronger effect = lower value) was 0.72 (active) and the normalized growth (S. cerevisiae deletion strains, locus YOR290C, strain snf2, stronger effect = lower value) was 0.975. For the same compound, the normalized growth (S. cerevisiae deletion strains, locus YOR316C, strain cot1, stronger effect = lower value) was 1.03, the normalized growth (S. cerevisiae deletion strains, locus YPL051W, strain arl3, stronger effect = lower value) was 0.904 (active) and the normalized growth (S. cerevisiae deletion strains, locus YPL055C, strain LGE1, stronger effect = lower value) was 0.954. It also gave a normalized growth (S. cerevisiae deletion strains, locus YPL078C, strain atp4, stronger effect = lower value) of 0.944, a normalized growth (S. cerevisiae deletion strains, locus YPL106C, strain sse1, stronger effect = lower value) of 0.975 and a normalized growth (S. cerevisiae deletion strains, locus YPL240C, strain hsp82, stronger effect = lower value) of 0.98. The normalized growth (S. cerevisiae deletion strains, locus YPL241C, strain CIN2, stronger effect = lower value) was 0.995, the normalized growth (S. cerevisiae deletion strains, locus YPL256C, strain CLN2, stronger effect = lower value) was 0.969 and the normalized growth (S. cerevisiae deletion strains, locus YPR119W, strain clb2, stronger effect = lower value) was 1.02. It also gave a normalized growth (S. cerevisiae deletion strains, locus YPR141C, strain kar3, stronger effect = lower value) of 1.02, a normalized growth (S. cerevisiae deletion strains, locus YPR163C, strain tif3, stronger effect = lower value) of 0.928 and a normalized growth (S. cerevisiae deletion strains, locus YPR167C, strain met16, stronger effect = lower value) of 1. For the same compound, the normalized growth (S. cerevisiae deletion strains, strain wtn01, stronger effect = lower value) was 0.978 and the normalized growth (S. cerevisiae strains, strain wild type, stronger effect = lower value) was 0.955.
